{
  "source": "PubChem BioAssay AID1347165",
  "about": "(National Center for Advancing Translational Sciences (NCATS), 2019)",
  "note": "Among all 220,000 compounds or so, about 5,700 (2.6%) were called active. About 18% were inconclusive and are not listed. Calls follow the shape of the dose curve; as a rule, active = well fitted inhibition curve with a large enough effect; inconclusive = small, poorly fitted or top-dose-only effect; inactive = no such curve, though single readings can be large or run the other way. What follows is part of a selection rich in actives, with near analogues and random picks from the rest. Where a call stands in place of a potency, no number is given. Potency is read from the fitted curve at half-maximal effect.",
  "data": [
    {"molecular_target": "Lysine-specific demethylase 5B (Homo sapiens) (UniProt Q9UGL1)", "sequence (Q9UGL1 whole entry, looked up)": "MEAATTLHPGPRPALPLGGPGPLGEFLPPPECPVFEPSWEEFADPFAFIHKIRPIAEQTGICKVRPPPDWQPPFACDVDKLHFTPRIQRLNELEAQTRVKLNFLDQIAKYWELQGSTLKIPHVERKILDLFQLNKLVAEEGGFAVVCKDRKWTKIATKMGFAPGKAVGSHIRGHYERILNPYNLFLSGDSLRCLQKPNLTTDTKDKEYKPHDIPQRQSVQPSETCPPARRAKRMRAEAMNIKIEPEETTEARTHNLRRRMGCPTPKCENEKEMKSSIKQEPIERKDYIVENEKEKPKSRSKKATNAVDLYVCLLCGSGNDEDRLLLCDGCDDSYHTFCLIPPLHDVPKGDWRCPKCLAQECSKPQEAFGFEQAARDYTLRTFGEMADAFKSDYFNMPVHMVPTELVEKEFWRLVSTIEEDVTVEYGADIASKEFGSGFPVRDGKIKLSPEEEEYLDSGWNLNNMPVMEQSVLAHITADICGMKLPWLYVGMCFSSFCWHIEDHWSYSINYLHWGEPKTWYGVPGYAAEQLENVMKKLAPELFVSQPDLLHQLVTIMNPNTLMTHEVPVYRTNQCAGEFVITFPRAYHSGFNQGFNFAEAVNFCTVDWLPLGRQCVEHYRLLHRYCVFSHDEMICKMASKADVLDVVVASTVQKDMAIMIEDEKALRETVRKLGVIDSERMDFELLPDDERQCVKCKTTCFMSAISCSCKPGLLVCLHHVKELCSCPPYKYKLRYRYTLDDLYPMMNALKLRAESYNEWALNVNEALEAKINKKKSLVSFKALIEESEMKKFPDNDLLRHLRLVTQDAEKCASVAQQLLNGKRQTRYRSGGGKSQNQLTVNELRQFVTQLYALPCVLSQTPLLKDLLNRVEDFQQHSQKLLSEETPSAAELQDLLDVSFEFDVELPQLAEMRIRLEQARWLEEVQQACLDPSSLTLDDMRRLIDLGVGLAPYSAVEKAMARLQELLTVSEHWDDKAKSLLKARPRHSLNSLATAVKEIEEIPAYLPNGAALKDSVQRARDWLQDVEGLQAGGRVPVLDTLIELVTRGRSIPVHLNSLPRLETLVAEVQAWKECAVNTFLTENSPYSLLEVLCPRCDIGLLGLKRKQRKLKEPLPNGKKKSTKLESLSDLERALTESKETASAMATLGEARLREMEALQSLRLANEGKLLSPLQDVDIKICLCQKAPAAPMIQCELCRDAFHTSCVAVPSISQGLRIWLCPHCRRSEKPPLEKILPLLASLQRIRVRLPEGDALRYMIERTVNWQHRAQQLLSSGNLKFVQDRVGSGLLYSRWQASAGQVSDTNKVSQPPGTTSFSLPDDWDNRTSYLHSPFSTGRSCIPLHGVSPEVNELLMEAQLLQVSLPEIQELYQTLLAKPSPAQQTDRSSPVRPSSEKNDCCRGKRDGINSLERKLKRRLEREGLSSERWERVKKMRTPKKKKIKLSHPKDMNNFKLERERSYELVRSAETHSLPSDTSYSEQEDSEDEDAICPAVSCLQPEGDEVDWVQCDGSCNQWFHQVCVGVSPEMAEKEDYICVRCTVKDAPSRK", "assay": "Primary screen for KDM5B Histone Demethylases FDH-coupled qHTS; also: nearly all actives have a fitted effect of over 70% in size", "settings": "FDH-coupled NADH fluorescence (FDH is formaldehyde dehydrogenase); series mostly up to 57.7 µM", "summary_of_the_method": "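Compound dilutions met 200 nM (final) KDM5BΔAP for 10 min at room temperature before substrate addition. The substrate mix held 12.5 µM H3K4me3 with cofactors 25 µM α-ketoglutarate and 50 µM Fe²⁺. NADH signal gain over 30 min defined activity.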", "values": [
      {"smiles": "CCc1ccc(CN(C(=O)c2cc(=O)c3cc(C)cc(C)c3o2)C2CCS(=O)(=O)C2)cc1", "note": "(stereo unspecified)", "Potency": "inactive"},
      {"smiles": "CC1CCN(c2nc3ccccc3nc2C(C#N)S(=O)(=O)c2cccc(Cl)c2)CC1", "note": "(stereo unspecified)", "Potency": "inactive"},
      {"smiles": "CN(C)c1ccc(C(=O)NCc2nnc3cc(-c4nc(C5CC5)no4)ccn23)cc1", "Potency": "inactive"},
      {"smiles": "CN(Cc1ccc(F)cc1)C(=O)NCc1ccccn1", "Potency": "inactive"},
      {"smiles": "Cc1cccc(-c2nc3cnccn3c2NCCC(=O)N2CCCCCC2)c1", "Potency": "28.2 µM (active)"},
      {"smiles": "COc1ccc2c(CC(=O)N3CCc4cc(OC)c(OC)cc4C3)coc2c1", "Potency": "inactive"},
      {"smiles": "Cc1ccc(-c2nc(C(=O)N(C)Cc3ccccc3)no2)cc1", "Potency": "inactive"},
      {"smiles": "CC(C)(Oc1nn(CCOc2ccccc2)c2ccccc12)C(=O)NCCCn1ccnc1", "Potency": "inactive"},
      {"smiles": "O=C(c1ccsc1)N1CCN(c2nnc3ccc(C(F)(F)F)cn23)CC1", "Potency": "inactive"},
      {"smiles": "O=C(NCc1c[nH]c2ncccc12)c1ccccc1F", "Potency": "inactive"},
      {"smiles": "COc1ccc(-c2c(C)oc3cc(OC(=O)c4ccc5c(c4)OCO5)ccc3c2=O)cc1", "Potency": "inactive"},
      {"smiles": "O=C(Nc1ccc(F)cc1F)c1ccc2c(c1)n(Cc1cccc(F)c1)c(=O)c1ccnn12", "Potency": "inactive"},
      {"smiles": "O=C(NCc1nnc2n1C(C(=O)NC1CC1)CC2)c1ccncc1", "note": "(stereo unspecified)", "Potency": "inactive"},
      {"smiles": "C=CCNC(=O)C(NC(=O)c1cccc(OC)c1)C1CCN(C(=O)c2ccccc2F)CC1", "note": "(stereo unspecified)", "Potency": "31.6 µM (active)"},
      {"smiles": "O=C(COc1ccccc1)Nc1ccc2c(=O)c3ccccc3oc2c1", "Potency": "inactive"},
      {"smiles": "Cc1cc(C)n(CC(=O)N2CC[C@@H]3CN(S(C)(=O)=O)[C@@H]3C2)n1", "Potency": "inactive"},
      {"smiles": "O=C(NCc1cccnc1)c1nc(-c2ccc(Cl)nc2)c2cnccn12", "Potency": "63.1 µM (active)"},
      {"smiles": "COc1ccc(-c2csc3c2NC(=O)CC3c2ccc(OCC(N)=O)c(OC)c2)cc1", "note": "(stereo unspecified)", "Potency": "inactive"},
      {"smiles": "O=C(NC1CCCCC1)c1ccc(Cn2c(SCc3ccccc3)nc3cccnc32)cc1", "Potency": "inactive"},
      {"smiles": "NC(=O)c1ccc(CN(Cc2cccs2)C2CC2)cc1", "Potency": "inactive"},
      {"smiles": "O=[N+]([O-])c1cc(C(F)(F)F)ccc1NCCc1ccncc1", "Potency": "inactive"},
      {"smiles": "CCc1ccc(-n2nc(C)c3c(C(F)(F)F)cc(OCC(=O)NC(C)C)nc32)cc1", "Potency": "inactive"},
      {"smiles": "Cc1cc(=O)oc2cc(OCC(=O)NCc3cccs3)c(Cl)cc12", "Potency": "inactive"},
      {"smiles": "O=C(Nc1ccc(-n2cccn2)cc1)C1CCN(Cc2ccsc2)CC1", "Potency": "inactive"},
      {"smiles": "C=CCNC(=O)C[C@@H]1CCN(C(=O)c2cccnc2)C[C@@H]1CC", "Potency": "inactive"},
      {"smiles": "O=c1oc2ccccc2c(N2CCCC2)c1NS(=O)(=O)c1cccc(F)c1", "Potency": "inactive"},
      {"smiles": "O=C(NCc1ccc(F)cc1F)c1nnn2c1COC(c1ccc(Br)cc1)C2", "note": "(stereo unspecified)", "Potency": "inactive"},
      {"smiles": "CC(C)(C)C(=O)Cn1ccn2nc3c(c2c1=O)CCCC3", "Potency": "inactive"},
      {"smiles": "c1ccc(-c2noc(-c3ccccc3OC3CCNC3)n2)cc1", "note": "(stereo unspecified)", "Potency": "20 µM (active)"},
      {"smiles": "CCC(Sc1nc2ncccc2[nH]1)C(=O)Nc1ccc(C)c(Cl)c1", "note": "(stereo unspecified)", "Potency": "inactive"},
      {"smiles": "COc1ccc(OC)c(C2C3=C(CC(C)(C)CC3=O)Nc3nc(-c4cccc(C)c4)nn32)c1", "note": "(stereo unspecified)", "Potency": "inactive"},
      {"smiles": "COc1ccc2c(c1)C=C(C(=O)NCc1cc(Br)ccc1OC)CO2", "Potency": "inactive"},
      {"smiles": "Fc1ccc(Nc2nc(-c3ccccc3F)no2)cc1", "Potency": "inactive"},
      {"smiles": "CCC(CC)NC(=O)c1ccc(-c2nnc3ccc(NC(=O)C4CCC4)cn23)cc1", "Potency": "10 µM (active)"},
      {"smiles": "CCc1nc2ccc(C(=O)NCCCN(CC)CC)cc2nc1CC", "Potency": "inactive"},
      {"smiles": "CCOc1ccccc1CN1CCC2(CCN(C(=O)c3cccc(Cl)c3)CC2)Oc2ccccc21", "Potency": "25.1 µM (active)"}
    ]}
  ]
}
